Laboratory results published in PubChem BioAssay.

Assay: RAM pathway blockade in budding yeast – dse1pr::URA3 reporter, 5-FOA selection, pilot screen (AID 869);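 note: 0% = DMSO wells with no growth and 100% = 10 µM 1-NA-PP1 with full growth; RAM network block rescues cells from 5-FOA so hits raise OD615 growth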
Settings: S. cerevisiae dse1pr::URA3 5-FOA growth, OD615, 2 d; at 10 µM; hits give high values; strain carries analog-sensitive mutant Cbk1 kinase;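 active = inhibition over a set limit, the all-compound mean plus 3 SD, in both replicate runs; inconclusive = over that limit in just one replicate run; inactive = at or under that limit in both runs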

inhibition, inactive:
COc1cc2c(cc1OC)C(C(=O)NC1CC1)C1c3ccccc3CCN1C2=O (stereo not given) 0.58%
CCSc1nnc(Cn2c(=O)sc3ccccc32)n1C 0.71%
COC(=O)c1ccc(N2C(=O)CC(Sc3n[nH]c(C)n3)C2=O)cc1 (stereo not given) 1.42%
Cc1ccc(-c2noc(CSc3nnnn3-c3ccccc3)n2)cc1 1.95%
CC(=O)c1cccc(NC(=O)c2cc(C(C)C)on2)c1 0.785%
COc1ccc(CNC(=O)c2cc3c(C)nc4ccccc4c3o2)c(OC)c1 1.66%
CCn1cc(S(=O)(=O)CC(=O)Nc2ccc(C)cc2)c2ccccc21 1.61%
COc1ccc(S(=O)(=O)NCCN2CCOCC2)c2ccccc12 -0.495%
Cn1c(=O)c2c(nc(NCCc3ccccc3)n2Cc2ccc(F)cc2)n(C)c1=O 1.03%
O=C(NCCc1cn2ccsc2n1)c1cccs1 1.29%
Cc1ccc2oc(=O)c3cnn(CC(=O)N(CCCN4CCOCC4)Cc4ccco4)c3c2c1 1.55%
Cc1ccccc1-c1noc(-c2cccs2)n1 2.11%
Cc1cc(S(=O)(=O)N2CCN(Cc3ccccc3)CC2)c(C)s1 1.35%
COc1ccc(OC)c(NC(=O)C2CCCN(S(=O)(=O)c3cccc4cccnc34)C2)c1 (stereo not given) 1.78%
CCC(C)N1C(=O)CCC1C(=O)NCc1ccc2c(c1)OCO2 (stereo not given) 2.33%
O=C(CCCOc1ccccc1)NCC1CCCO1 (stereo not given) 4.06%
COC(=O)c1ccccc1NC(=O)c1c(O)c2c([nH]c1=O)CCCC2 1.71%
COc1cccc(Nc2cc(C)nc3nc(C)nn23)c1 1.68%
COc1ccc(N2CSC3=C(C#N)C(c4cc(OC)c(OC)cc4OC)CC(=O)N3C2)c(OC)c1 (stereo not given) 1.16%
Cc1c(C(=O)NCc2cccnc2)sc2nc(-c3ccc(F)cc3)cn12 1.01%
COc1ccc(CC(=O)N2CC3(C)CC2CC(C)(C)C3)cc1OC (stereo not given) 2.62%
CCC(CC)C(=O)Nc1cc(C)c2c(=O)oc3ccccc3c2n1 2.33%
CCOC(=O)N1CCN(CC(=O)Nc2cc(OCC)ccc2OCC)CC1 2.08%
Cc1ccc2c(CC(=O)Nc3nc(C)cs3)coc2c1 1.38%
O=C(Nc1ccccc1)N(CCc1ccncc1)C1CCCCC1 1.18%
COc1ccc(C2C(C(=O)NCC3CCCO3)c3cc(OC)c(OC)cc3C(=O)N2C)cc1OC (stereo not given) 1.46%
Cc1cc(C)c(C#N)c(Nc2ccc3c(c2)OCCO3)n1 0.915%
O=C(Cn1ncc2c(=O)oc3ccccc3c21)N1CCC(N2CCCCC2)CC1 1.65%
CCCC(=O)Nc1nc2c(OC)ccc(OC)c2s1 2.33%
O=C(Nc1nccs1)C1CCCN(S(=O)(=O)c2cccc3cccnc23)C1 (stereo not given) 1.6%
Cc1c(N=c2c(=O)c3ccccc3c2=O)c(=O)n(-c2ccccc2)n1C 4.17%
CCOCCOC(=O)C1=C(C)NC2=C(C(=O)CC(c3cccs3)C2)C1c1ccsc1 (stereo not given) 2.27%
COc1ccc(CN2CCN(c3ncccn3)CC2)c(OC)c1 1.24%
Cc1cc(Nc2ccc(F)cc2Cl)n2nc(C)nc2n1 1.51%
COC(=O)C1C(=O)C=C(N2CCOCC2)CC1(C)C (stereo not given) 0.685%
COc1ccc(S(=O)(=O)N2CCN(c3cccc(C)c3C)CC2)cc1 1.02%
O=C(Nc1ccccc1Cl)c1ccc2c(c1)N(Cc1ccc(F)cc1)C(=O)CS2=O (stereo not given) 3.9%
CCOC(=O)c1cc2c(=O)n3cccc(C)c3nc2n(CCCOC)c1=NC(=O)c1cccnc1 0.515%
Cc1cccc(OCCCCCNCCO)c1 1.7%
COc1ccc(OC)c(Nc2cc(C)nc3nc(C)nn23)c1 1.67%
